The record followed here is PubChem BioAssay AID449739 (Vanderbilt High Throughput Screening Facility, 2010).

SMILES strings stand for the structures. Among all 100,000 compounds or so, about 4,200 (4.2%) were called active. The sample as a whole holds a higher share of actives than the screen did. Values without a mark were called inactive.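 How the source made its calls: active means single-dose well whose peak fluorescence ratio is a statistical outlier from its plate by either plate-standardised score or position-corrected B-score; inactive means the rest.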

In this test the target is Voltage-dependent T-type calcium channel subunit alpha-1H (Homo sapiens) (UniProt O95180). Description: Cav3.2 calcium influx blockers – cell-based, Fluo-4 calcium fluorescence, FDSS, MLSMR library, primary screen (AID 449739). The conditions noted are these: Cav3.2-expressing cells, at 10 µM, hits give low values.
Chain of Voltage-dependent T-type calcium channel subunit alpha-1H (Homo sapiens) (O95180 whole entry, looked up): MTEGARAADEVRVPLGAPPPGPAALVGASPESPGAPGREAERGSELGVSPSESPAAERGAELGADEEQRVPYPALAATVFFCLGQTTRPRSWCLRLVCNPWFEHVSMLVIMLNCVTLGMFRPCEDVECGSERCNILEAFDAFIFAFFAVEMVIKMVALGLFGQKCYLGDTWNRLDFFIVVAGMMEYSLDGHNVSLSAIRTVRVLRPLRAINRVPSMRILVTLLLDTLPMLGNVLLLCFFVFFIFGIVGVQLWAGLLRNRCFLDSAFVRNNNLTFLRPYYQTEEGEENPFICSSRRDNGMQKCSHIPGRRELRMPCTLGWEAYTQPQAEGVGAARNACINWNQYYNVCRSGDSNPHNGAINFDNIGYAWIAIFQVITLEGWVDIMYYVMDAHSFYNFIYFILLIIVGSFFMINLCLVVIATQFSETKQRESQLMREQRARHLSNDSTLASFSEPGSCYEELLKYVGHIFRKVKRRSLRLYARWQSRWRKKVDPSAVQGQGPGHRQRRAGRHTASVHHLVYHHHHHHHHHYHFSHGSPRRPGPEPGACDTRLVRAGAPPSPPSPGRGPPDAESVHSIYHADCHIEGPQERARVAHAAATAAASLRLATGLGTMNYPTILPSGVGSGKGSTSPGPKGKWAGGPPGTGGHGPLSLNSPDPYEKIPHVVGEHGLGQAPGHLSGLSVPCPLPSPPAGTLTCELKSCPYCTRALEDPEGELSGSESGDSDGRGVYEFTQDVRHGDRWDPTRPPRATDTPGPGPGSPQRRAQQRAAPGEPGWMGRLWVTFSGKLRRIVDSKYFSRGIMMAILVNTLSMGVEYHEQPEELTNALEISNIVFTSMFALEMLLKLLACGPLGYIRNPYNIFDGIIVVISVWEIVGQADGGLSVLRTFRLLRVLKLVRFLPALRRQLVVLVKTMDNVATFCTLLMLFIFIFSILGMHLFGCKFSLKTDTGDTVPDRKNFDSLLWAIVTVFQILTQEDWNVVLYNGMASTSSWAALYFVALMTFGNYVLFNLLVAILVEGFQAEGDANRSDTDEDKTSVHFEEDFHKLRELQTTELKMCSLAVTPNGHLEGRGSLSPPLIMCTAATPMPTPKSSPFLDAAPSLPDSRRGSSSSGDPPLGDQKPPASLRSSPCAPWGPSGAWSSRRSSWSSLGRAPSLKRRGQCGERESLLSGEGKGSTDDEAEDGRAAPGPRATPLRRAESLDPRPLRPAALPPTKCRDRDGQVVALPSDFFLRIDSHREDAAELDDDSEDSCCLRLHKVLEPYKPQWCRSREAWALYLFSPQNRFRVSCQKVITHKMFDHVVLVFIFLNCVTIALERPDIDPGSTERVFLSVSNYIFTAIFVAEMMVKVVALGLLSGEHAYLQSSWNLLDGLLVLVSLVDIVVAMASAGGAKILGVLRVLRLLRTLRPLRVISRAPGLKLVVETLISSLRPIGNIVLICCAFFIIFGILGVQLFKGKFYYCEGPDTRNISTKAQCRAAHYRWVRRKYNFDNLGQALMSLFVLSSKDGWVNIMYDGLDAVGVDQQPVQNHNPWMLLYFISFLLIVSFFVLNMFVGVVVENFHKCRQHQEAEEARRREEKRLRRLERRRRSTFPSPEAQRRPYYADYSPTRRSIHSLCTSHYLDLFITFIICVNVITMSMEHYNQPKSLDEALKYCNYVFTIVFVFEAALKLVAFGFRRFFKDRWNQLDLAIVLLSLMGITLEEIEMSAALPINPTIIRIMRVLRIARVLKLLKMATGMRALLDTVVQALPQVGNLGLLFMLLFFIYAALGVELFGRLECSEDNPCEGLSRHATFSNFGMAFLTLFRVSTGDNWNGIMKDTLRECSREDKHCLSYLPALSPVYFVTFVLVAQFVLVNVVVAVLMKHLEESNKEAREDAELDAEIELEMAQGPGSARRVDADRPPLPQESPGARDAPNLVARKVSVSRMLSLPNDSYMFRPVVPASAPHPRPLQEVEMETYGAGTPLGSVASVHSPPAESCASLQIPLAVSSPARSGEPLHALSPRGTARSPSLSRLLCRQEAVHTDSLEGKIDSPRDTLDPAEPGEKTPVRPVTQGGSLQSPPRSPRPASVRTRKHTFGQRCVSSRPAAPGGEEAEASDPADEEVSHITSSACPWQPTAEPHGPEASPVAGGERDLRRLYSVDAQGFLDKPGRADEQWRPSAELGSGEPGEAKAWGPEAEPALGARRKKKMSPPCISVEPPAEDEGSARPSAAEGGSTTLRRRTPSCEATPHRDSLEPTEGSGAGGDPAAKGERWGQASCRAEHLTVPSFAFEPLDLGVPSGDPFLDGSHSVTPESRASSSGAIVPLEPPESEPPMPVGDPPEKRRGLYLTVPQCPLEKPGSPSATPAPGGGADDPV
As for `COC(C[C@@H]1O[C@@H]1C(=O)[C@@H](C)OCc1ccccc1)OC`, the B-score is 0.0102.

Turning to `N=c1n(Cc2ccc(Cl)cc2)c2ccccc2n1CC(O)c1ccco1` (configuration not stated), the B-score is -3.51 (active).

As for `CCNC(=O)c1c(O)c2cccc3c2n(c1=O)CC3`, the B-score is -0.155.

Regarding `C/C=C(/C)C(=O)O[C@@H]1c2cc3c(c4c2[C@@]2(CO4)C(=O)C(OC)=C(OC)C=C2C[C@@H](C)[C@H]1C)OCO3`, the B-score was -0.0512.

With `CC1CCN(CC(=O)c2c[nH]c3ccccc23)CC1`, the B-score is -0.109.

As for `CCCOc1ccc(NC(=O)C2CCCNC2=O)cc1` (configuration not stated), the B-score was -0.159.

As for `O=C(Nc1ccn(Cc2ccccc2F)n1)c1ccc(COc2ccc(Cl)cc2Cl)o1`, the B-score was -5.79 (active).

As to `Cc1ccc(C)c(N2CCN(C(=O)CCCCn3c(=O)[nH]c4ccccc4c3=O)CC2)c1`, the B-score is -8.03 (active).

Regarding `Cc1nnc(NC(=O)Nc2ccc(Cl)c(Cl)c2)s1`, the B-score is -0.569.

As for `CC(C)Nc1ncnc2c1nnn2Cc1ccccc1`, the B-score was 0.849.

Consider `Cc1onc(-c2ccccc2Cl)c1C(=O)NCCn1ccc2ccccc21`, for which the B-score was -3.91 (active).

As to `COc1ccccc1OCCNc1cc(N2CCOCC2)ccc1[N+](=O)[O-]`, the B-score is -0.763.

Take `O=c1[nH]snc1-c1c(Cl)cccc1Cl`: the B-score was 0.688.

Take `O=C(Nc1ccccc1)c1cccnc1Nc1ccccc1`: the B-score is 0.697.

For the compound `CCO[C@@H]1OC(C(N)=O)=C[C@H](c2ccc(Br)cc2)[C@H]1CCCO`, the B-score was 0.335.

For `CCC1(CC)C(=O)C2=C3C1[C@H](C(=O)OC)C=C(C(=O)OC)C[C@H]3[C@H]1C(=O)N(Cc3ccccc3)C(=O)[C@H]1[C@H]2C` (some centres not stated), the B-score was 0.691.

Consider `CCOC(=O)c1sc2nc(SC)nc(-c3ccccc3)c2c1N`, for which the B-score is -0.0983.

Turning to `COC(=O)c1ccc(NC(=O)Nc2ccc(C)cc2)cc1`, the B-score was 0.0358.

On to `O=C(CCCCn1c(=O)[nH]c2ccccc2c1=O)NCc1ccc2c(c1)OCO2`, for which the B-score was -0.0333.

`Cc1ccc(C(=O)NCCNS(=O)(=O)c2ccccc2)cc1`: the B-score was 0.965.

Regarding `O=C(O)C1=C[C@H](c2cccs2)C[C@H](OCCCCO)O1`, the B-score was 0.408.

Regarding `N=c1c2c(-c3ccccc3)c(-c3ccccc3)n(Cc3ccccc3)c2ncn1CCCO`, the B-score is -7.3 (active).

Take `N#Cc1c(NC(=O)CSc2nc3ccccc3c(=O)n2Cc2ccco2)sc2c1CCCC2`: the B-score is -5.99 (active).

As for `COc1ccc2nc(SCC(=O)Nc3c(C)cc(C)cc3C)[nH]c2c1`, the B-score is -0.844.

With `CCC(=O)OCc1c(C(F)(F)F)nn(C)c1Oc1cccc(C(F)(F)F)c1`, the B-score is -5.08 (active).

For `COc1cccc(N2CC(C(=O)Nc3c(C)cccc3C)CC2=O)c1` (configuration not stated), the B-score was 0.386.

`CONC(=O)c1cc(OCC(F)(F)F)ccc1OCC(F)(F)F`: the B-score was 0.627.

Consider `O=[N+]([O-])c1ccccc1NCc1ccc(Cl)cc1`, for which the B-score was -0.134.

Turning to `CCOc1ccccc1N(CC(=O)NC1CCCCC1)C(=O)CCCC(=O)Nc1ccccn1`, the B-score is -8.92 (active).

For the compound `COc1ccc2cc1Oc1ccc(cc1)C[C@H]1c3cc(c(OC)cc3CCN1C)Oc1c(O)c(OC)cc3c1[C@H](C2)N(C)CC3`, the B-score was 1.81.

Regarding `O=C1c2ccccc2S(=O)(=O)c2cc(N3CCN(c4ccccn4)CC3)ccc21`, the B-score is 0.804.

As to `Cn1c(SCC(=O)N2CCCc3ccccc32)nc2ccccc2c1=O`, the B-score was -2.58.

Turning to `CCOC(=O)c1c(NC(=O)C(C)Sc2c[nH]c3ccccc23)sc2c1CCC2` (configuration not stated), the B-score is -0.96.

Turning to `COc1ccc(/C=C/C(=O)Nc2c(C)nn(C)c2C)cc1COc1ccc(Br)cc1`, the B-score is -1.13.

Regarding `CC(=O)N[C@H]1[C@H]([C@H](O)[C@H](O)CO)OC(C(=O)O)=C[C@@H]1O`, the B-score was 0.744.

As for `Cc1nc2c(C(=O)NCc3ccc4c(c3)OCO4)c[nH]n2c(=O)c1Cc1ccccc1F`, the B-score was -5.22 (active).

For the compound `CC1=CC(C)(C)N(C(=O)CSc2nnc(-c3ccccc3)o2)c2ccc(C)cc21`, the B-score is -4.16 (active).

With `COC(C[C@@H](O)C[C@H](O)[C@H](C)OCc1ccccc1)OC`, the B-score is 1.07.

As to `O=C(/C=C/c1cccs1)c1cc(Cl)ccc1OC(=O)N1CCOCC1`, the B-score is -1.17.

Consider `CC(C)CNC(=O)CC(c1ccccc1)c1c(O)ccc2ccccc12` (configuration not stated), for which the B-score is -6.12 (active).

Consider `CC1(C)S[C@@H]2[C@H](N=CN3CCCCCC3)C(=O)N2[C@H]1C(=O)O`, for which the B-score was 0.247.

Consider `CCC(CC)C(=O)N1CC(=O)Nc2ccc(Br)cc2C1c1ccccc1` (configuration not stated), for which the B-score is -4.79 (active).

Regarding `CC(C)NC(=O)CSc1ccccc1C(=O)NCc1ccc2c(c1)OCO2`, the B-score was 0.374.

Take `COc1ccccc1NC(=O)CC(NCCN(C)C)C(=O)O` (configuration not stated): the B-score is -0.277.

Turning to `Cc1cc2nnc(SCC(=O)N3CCN(c4ccccc4)CC3)n2c(N)n1`, the B-score was 0.355.

On to `C[C@@H]1NC(=O)c2cc([N+](=O)[O-])cc(F)c2NCCC[C@@H](C(N)=O)NC(=O)[C@H](CC(N)=O)NC1=O`, for which the B-score was 0.0125.

Consider `COc1ccc(COCCN2CCN(S(=O)(=O)c3ccccc3)CCC2=O)cc1`, for which the B-score was -0.361.

For `O=C(c1ccco1)N1CCN(C(=O)C2c3ccccc3Oc3ccccc32)CC1`, the B-score is 0.29.

Consider `O=c1c2ccccc2c(-c2ccc(F)cc2)nn1-c1ccc(C(F)(F)F)cc1`, for which the B-score was 0.392.

Consider `O=C(COC(=O)c1ccc2c(c1)OCCO2)NCc1ccccc1`, for which the B-score was -0.412.

Consider `COc1ccc(-c2[nH]nc(-c3ccccc3)c2-c2nc3ccccc3[nH]2)cc1`, for which the B-score is -6.24 (active).

With `Cc1ccc(C)c(NC(=O)CSc2nnc(Cc3cccn3C)n2-c2ccc(F)cc2)c1`, the B-score was -2.84.

Take `Cc1ccc(S(=O)(=O)NCC(=O)N2CCN(c3ccccn3)CC2)cc1`: the B-score is 0.189.

For `Cc1ccc(S(=O)(=O)Oc2ccc(/C=N/NC(=O)c3c(Cl)cnn3C)cc2)cc1`, the B-score is 0.419.

Regarding `COc1ccc(C(=O)Nc2ncc3c(n2)-c2ccccc2CC3)cc1`, the B-score was 0.00103.

As to `CCOc1c2ccc(C(=O)NCc3ccc4c(c3)OCO4)cc2nn1C`, the B-score is 0.329.

With `CCC(C)[C@@H](C(=O)N1CCNCC1)n1cc(CCCCN)nn1` (some centres not stated), the B-score is 0.219.

Take `CC(C)C[C@H](NC(=O)Nc1cccc(C(F)(F)F)c1)C(=O)O`: the B-score was 0.25.

On to `COc1ccc(NCc2nnc(SCc3ccccc3)n2-c2ccc(OC)cc2)cc1`, for which the B-score is -3.07.

In the case of `CCCC(=O)N1CCc2[nH]c3ccccc3c2C1`, the B-score was 1.88.

As for `Cc1ccc(/C=N/NC(=O)c2sccc2OCc2ccc(F)cc2)cc1`, the B-score was -0.514.

With `FC(F)(F)c1nc2ccccc2nc1N/N=C/c1ccc(Cl)cc1`, the B-score was -0.00807.

On to `CC(=O)Nc1cccc(/C(C)=N/NC(=O)c2ccccc2Cl)c1`, for which the B-score is 0.407.

For `CCCCC(=O)N/N=C(\C)CC(=O)Nc1cc(Cl)ccc1OC`, the B-score is -2.17.

On to `Cc1cc(C)cc(NC(=O)CSCc2cnn(-c3ccccc3)c2-n2cccc2)c1`, for which the B-score is -2.22.

In the case of `C=CCOC(=O)C1=C[C@H](c2ccc(Br)cc2)C[C@H](OCCCCO)O1`, the B-score is -0.545.

For the compound `O=C(CSc1ncnc2c1cnn2CCc1ccccc1)Nc1ccc(F)cc1`, the B-score is 0.0976.

For the compound `CSc1nsc(SC)c1NC(=O)OC1CCCCC1`, the B-score is -4.23 (active).

Turning to `N#Cc1nc(Cc2ccccc2)oc1NCCc1ccccc1`, the B-score was -6.7 (active).

Regarding `NC(=O)C1=C[C@@H](c2ccc3c(c2)OCO3)C[C@@H](OCCCCO)O1`, the B-score was 0.476.

For the compound `Cc1nn(C)c(Oc2ccccc2)c1CCNS(=O)(=O)c1ccc(F)cc1`, the B-score is -1.06.

In the case of `Cc1noc(C)c1C(=O)N(CC(=O)NC1CCCC1)Cc1ccccc1F`, the B-score is 0.408.

On to `COC(=O)c1cc(Cl)c(NC(=O)c2ccco2)cc1OC`, for which the B-score was -0.41.

Consider `COc1ccc(N2CCN(C(=O)c3ccc4c(Cl)c5c(nc4c3)CCCC5)CC2)cc1`, for which the B-score was -0.0196.

For `CCN(CC)C(=O)CC(c1ccc2c(c1)OCO2)c1c(OC)cc(OC)c2c(-c3ccccc3)cc(=O)oc12` (configuration not stated), the B-score was -1.45.

On to `CS(=O)(=O)N(CC(=O)N1CCN(Cc2ccc3c(c2)OCO3)CC1)c1ccc2c(c1)OCO2`, for which the B-score was 1.42.

As for `O=C(CCCn1c(=O)[nH]c2cc(Cl)ccc2c1=O)NCCN1CCN(c2ccccc2)CC1`, the B-score was 0.27.

`CCCC(=O)NC(C)C(c1cccs1)N1CCN(c2ccccc2)CC1` (configuration not stated): the B-score is -0.0337.

Regarding `O=C(CN1CCN(c2ccc(F)cc2)CC1)Nc1cccc(C(F)(F)F)c1`, the B-score was -5.59 (active).

On to `NC(=O)CC(NC(=O)Cc1cccc2ccccc12)c1ccc(NCc2cc(F)ccc2F)c([N+](=O)[O-])c1` (configuration not stated), for which the B-score was -0.287.

For `CCOC(=O)/C=C/CN(C(=O)OC(C)(C)C)S(=O)(=O)N1CC=CC1`, the B-score was 0.152.

In the case of `O=C1N[C@@H](Cc2ccccc2)C(=O)N2[C@@H]3N(S(=O)(=O)c4ccc(F)cc4)c4ccccc4[C@]3(Br)C[C@@H]12`, the B-score is 0.27.

On to `Cc1ccccc1CS(=O)(=O)CC1(O)CCN(C(=O)c2cccc(C(F)(F)F)c2)CC1`, for which the B-score was 0.394.

On to `CCCCN=C1N/C(=C\c2ccco2)C(=O)N1c1ccccc1`, for which the B-score is 0.203.

As for `CCn1c(CNc2ccc(OC)cc2)nnc1SCC(=O)c1ccc(OC)cc1`, the B-score is 0.231.

On to `O=C(CN1CCN(S(=O)(=O)c2ccc3ccccc3c2)CC1)NC(=O)NC1CCCCC1`, for which the B-score was -8.92 (active).

Turning to `COc1cc(/C=C/CO)cc(OC)c1O[C@@H]1O[C@H](CO)[C@@H](O)[C@H](O)[C@H]1O`, the B-score is 0.144.

Regarding `Cc1ccc(SCC2=NNC(=O)C2)cc1`, the B-score was -0.242.

As to `C1=C(CCNc2ncnc3c2cnn3-c2ccccc2)CCCC1`, the B-score was -0.0964.

Consider `NS(=O)(=O)c1cccnc1Nc1cccc(Cl)c1`, for which the B-score was -0.12.

`COc1ccc(OC)c(C(=O)c2coc3ccc(OC)cc23)c1`: the B-score is -3.61 (active).

In the case of `O=C(CN1CCN(C(=O)c2ccco2)CC1)Nc1ccc2c(c1)OCO2`, the B-score was 0.902.
